Data on 24 sequences can be found in the supplement of paper PMC10338343.

± gives the standard deviation.

This experiment deals with MILI (PIWIL2) piRISC loaded with L1MC piRNA (26 nt). Briefly: pre-steady-state target cleavage rate (min^-1); guide: L1MC piRNA 5'p-UAACUAAAUACUAUGCAAGCUGUAGG; MIWI and MILI are mouse PIWI proteins and EfPiwi is from a freshwater sponge; tags in brackets are library labels; higher = faster piRNA-guided slicing of the target. Conditions: auxiliary factor: 500 nM mouse GTSF1. In short, it runs like this: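 Active affinity-purified piRISC (1 nM) loaded with one synthetic guide was mixed with a transcribed, DNA-blocked target RNA library (0.1 nM), with or without 500 nM GTSF1 partner protein, in HEPES–potassium acetate buffer at 33 °C for 0–8 or 0–960 min. Uncleaved targets were sequenced, normalised to depth and to weakly complementary targets, and pooled across three trials, with k3 capped at 0.0001 min^-1. The pre-steady-state cleavage rate was determined with a burst-and-steady-state fit.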
As for UCCUGCUACAGCUUGCUAAGUAUUUAGAAA, the “pre-steady-state target cleavage rate” value turned out to be 0.0738 ± 0.017.

As to UCCUGGAUGUCGUUGCAUAGUAAUUAGUAA, the “pre-steady-state target cleavage rate” value was 0.0579 ± 0.013.

For the sequence UCCUGGUACAGCUUGCAUAGUAUUUUCAUA, the “pre-steady-state target cleavage rate” value was determined as 0.0352 ± 0.014.

For the sequence UCCUGGAUGAGCUUGCAUUGUAUUUUGUUA, the “pre-steady-state target cleavage rate” value came out at 0.0997 ± 0.015.

For UCCUGGAUGUCCUUGCAUAGUAUUUCGUUA, the “pre-steady-state target cleavage rate” value is 0.0489 ± 0.017.

As for UCCUGGAUGUCCUUGCAUAGUAUAUUGUUA, the “pre-steady-state target cleavage rate” value came to 0.0329 ± 0.0079.

UCCUGGAUGUCGAACGUAUGUAUUUAUUUA: the “pre-steady-state target cleavage rate” value was less than 0.0001.

On to UCCUGGAACAGCUUGCAUAGUUUUUACAAA, for which the “pre-steady-state target cleavage rate” value came out at 0.00599 ± 0.0038.

Turning to UCCUGGAUCACGAUGCAUAGUAUUUAGAAA, the “pre-steady-state target cleavage rate” value turned out to be 0.111 ± 0.017.

For the sequence UCCUGGAUCAGCUUGCAUAGUAAAAAGUAA, the “pre-steady-state target cleavage rate” value was 0.108 ± 0.021.

For the sequence UCCUGGAUGUCCUUGCAUUCAAUUUAGUUA, the “pre-steady-state target cleavage rate” value amounted to 0.00852 ± 0.0047.

On to UCCUGGAUCAGCUUGCAUUCUAUUUAGUAA, for which the “pre-steady-state target cleavage rate” value is 0.0151 ± 0.0057.

On to UCCUGGAUCAGCUUGCAUAGUAUAAAGAAA, for which the “pre-steady-state target cleavage rate” value was found to be 0.0366 ± 0.01.

Turning to UCCUGGUAGAGCUUGCAUAGUAUUUAGAUA, the “pre-steady-state target cleavage rate” value came out at 0.14 ± 0.025.

As to UCCUGGAUGUCGAUGCCAUAGUAUUUAGUUA, the “pre-steady-state target cleavage rate” value is 0.00491 ± 0.0034.

Consider UCCUGGUACAGCUUGCAUAGUAUUAUCUUA, for which the “pre-steady-state target cleavage rate” value worked out at 0.0311 ± 0.014.

Regarding UCCUGGAUCAGCUUGCAUAGAAUUAAGUUA, the “pre-steady-state target cleavage rate” value was 0.0383 ± 0.011.

In the case of UCCUGGAUGUCGAUGCAUAGUAUUUCGUUA, the “pre-steady-state target cleavage rate” value came to 0.0116 ± 0.0056.

Consider UCCUGGAUGUCGUUGCAUAGUAUUUAGAUUA, for which the “pre-steady-state target cleavage rate” value is 0.0205 ± 0.0091.

Turning to UCCUGGAACAGCUUGCAAUCUAUUUAGUUA, the “pre-steady-state target cleavage rate” value was 0.0258 ± 0.0054.

UCCUGGAUCACCUUGCAUAGUAUUUAGAAA: the “pre-steady-state target cleavage rate” value was 0.22 ± 0.051.

As for UCCUGGAUGUCGAAGCACAGUAUUUAGUUA, the “pre-steady-state target cleavage rate” value was 0.00819 ± 0.0038.

Consider UCCUGGAUGUCCUUGCAAAGUAUUUUGUUA, for which the “pre-steady-state target cleavage rate” value was determined as 0.0119 ± 0.0056.

In the case of UCCUGGUACAGCUUGCAUAGUAUUUAUUA, the “pre-steady-state target cleavage rate” value was found to be 0.042 ± 0.016.
